Reference: PubChem BioAssay
Activity calls are given as the source filed them. Unless noted, the rule behind the calls is not given here.

Columns and labels:
[1] = compound effects on lung adenocarcinoma cell viability – A549, calcein-AM fluorescence, 48 h, basal, profiling panel (AID 1162); conditions: higher = more signal; note: test concentration not given here
[2] = compound effects on differentiated 3T3-L1 adipocyte viability – cell-based, 3T3-L1 adipocytes, calcein-AM fluorescence, 48 h, basal, profiling panel (AID 1163); conditions: 3T3-L1 adipocytes viability, higher = more signal; note: test concentration not given here
[3] = compound effects on hepatocellular carcinoma cell viability – HepG2, calcein-AM fluorescence, 48 h, basal, profiling panel (AID 1164); conditions: higher = more signal; note: test concentration not given here
[4] = compound effects on multiple myeloma cell viability – MM1S, calcein-AM fluorescence, 48 h, basal, profiling panel (AID 1165); conditions: higher = more signal; note: test concentration not given here
[5] = calcein-AM signal in unstimulated myeloma cells – cell-based, calcein-AM fluorescence, 48 h, PK04 Diversity Set, profiling panel (AID 1166); conditions: RPMI8226 myeloma viability, higher = more signal;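 note: cells grown under basal conditions without added stimulus; test concentration not given here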
[6] = JC-1 mitochondrial signal, unstimulated HepG2 cells – cell-based, JC-1 fluorescence, 24 h, 100 nL compound, profiling panel (AID 1167); conditions: HepG2 mitochondrial potential, higher = more signal; note: test concentration not given here
[7] = JC-1 mitochondrial signal, unstimulated adipocytes – cell-based, JC-1 fluorescence, 3T3-L1 adipocytes, 24 h, 100 nL compound, profiling panel (AID 1168); conditions: JC-1 mitochondrial fluorescence, higher = more signal, called active from +8 up or from −8 down; note: test concentration not given here
[8] = JC-1 mitochondrial signal, unstimulated myeloma cells – cell-based, JC-1 fluorescence, RPMI8226, 24 h, 100 nL compound, profiling panel (AID 1169); conditions: JC-1 mitochondrial potential fluorescence, higher = more signal; note: test concentration not given here
[9] = JC-1 mitochondrial signal, unstimulated MM1S myeloma – cell-based, JC-1 fluorescence, 24 h, 100 nL compound, profiling panel (AID 1170); conditions: MM1S mitochondrial potential, higher = more signal; note: test concentration not given here
[10] = resazurin metabolic signal in A549 cells – cell-based, resazurin fluorescence, 24 h, PK04 Diversity Set, profiling panel (AID 1171); conditions: A549 viability, higher = more signal, called active from +8 up or from −8 down; note: test concentration not given here
[11] = resazurin metabolic signal in HepG2 cells – cell-based, resazurin fluorescence, 24 h, PK04 Diversity Set, profiling panel (AID 1172); conditions: HepG2 viability, higher = more signal; note: test concentration not given here
[12] = budding yeast growth changes without added modifier – OD600, strain BY4716, 24 h, basal condition, primary screen (AID 1173); conditions: S. cerevisiae BY4716 growth, OD600, 24 h; higher = more signal, called active from +8 up or from −8 down
[13] = viability profiling in MM1S myeloma cells – cell-based, resazurin fluorescence, basal, 24 h, PK04 Diversity Set, profiling panel (AID 1174); conditions: higher = more signal, called active from +8 up or from −8 down; note: test concentration not given here
[14] = target: Dihydroorotate dehydrogenase (quinone), mitochondrial (Plasmodium falciparum (isolate 3D7)) (UniProt Q08210); experiment: inhibition of P. falciparum DHODH – biochemical, C-terminal His tag, absorbance 600 nm, primary screen (AID 1175); conditions: PfDHODH enzyme, DCIP absorbance 600 nm; higher = more signal, called active from +8 up or from −8 down;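 note: recombinant parasite enzyme with a five histidine tag at its C terminus; test concentration not given here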
Dihydroorotate dehydrogenase (quinone), mitochondrial (Plasmodium falciparum (isolate 3D7)), sequence (Q08210 whole entry, looked up): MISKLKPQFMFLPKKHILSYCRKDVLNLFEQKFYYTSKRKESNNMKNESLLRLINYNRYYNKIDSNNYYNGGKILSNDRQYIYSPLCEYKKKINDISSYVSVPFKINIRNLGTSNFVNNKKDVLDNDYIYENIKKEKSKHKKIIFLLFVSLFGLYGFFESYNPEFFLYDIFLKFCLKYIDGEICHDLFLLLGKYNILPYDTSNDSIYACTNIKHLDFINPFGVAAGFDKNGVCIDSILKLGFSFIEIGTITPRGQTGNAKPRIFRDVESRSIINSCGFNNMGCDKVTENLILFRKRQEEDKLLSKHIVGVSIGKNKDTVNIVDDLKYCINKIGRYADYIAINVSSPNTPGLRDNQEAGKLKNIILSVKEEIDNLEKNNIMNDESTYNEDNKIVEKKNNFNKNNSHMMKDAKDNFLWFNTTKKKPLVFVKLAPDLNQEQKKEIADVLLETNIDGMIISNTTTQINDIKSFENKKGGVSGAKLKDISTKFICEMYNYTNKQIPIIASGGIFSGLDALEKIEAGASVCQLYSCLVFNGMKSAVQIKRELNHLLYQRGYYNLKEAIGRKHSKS

[15] = inhibition of PAO1 biofilm formation – strain PAO1, LB-PBS medium, absorbance 600 nm, primary screen (AID 1176); note: test concentration not given here; conditions: P. aeruginosa PAO1 growth/biofilm, A600, 12 h; higher = more signal
[16] = growth modulation of vineyard yeast isolate – strain RM11-1a, OD600, basal, 24 h, primary screen (AID 1177);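 note: cultures grown under basal conditions with no added stressor; test concentration not given here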; conditions: S. cerevisiae RM11-1a growth, OD600, 24 h; higher = more signal, called active from +8 up or from −8 down
[17] = growth of efflux-deficient E. coli DRC39 – strain DRC39, OD650, 24 h, E. coli filamentation inducers, primary screen (AID 1178);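 note: growth measured as culture turbidity by optical density at 650 nm; test concentration not given here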; conditions: E. coli DRC39 acrAB, higher = more signal, called active from +8 up or from −8 down
[18] = growth of efflux-deficient E. coli DRC39 – strain DRC39, OD650, 48 h, E. coli filamentation inducers, primary screen (AID 1179);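 note: screen aims at cell division blockers that make cells filament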; conditions: E. coli DRC39 delta-acrAB growth, higher = more signal, called active from +8 up or from −8 down
[19] = viability profiling in RPMI8226 myeloma cells – cell-based, resazurin fluorescence, basal, 24 h, PK04 Diversity Set, profiling panel (AID 1180); conditions: higher = more signal;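 note: RPMI8826 multiple myeloma cell line at 5000 cells per well; test concentration not given here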
[20] = target: E3 ubiquitin-protein ligase XIAP (Homo sapiens) (UniProt P98170); experiment: small molecules binding XIAP protein – biophysical, small-molecule microarray, fluorescence 635 nm, primary screen (AID 1181); conditions: higher = more signal;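 note: score merges 667 nm emission and signal to noise over triplicate slides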
E3 ubiquitin-protein ligase XIAP (Homo sapiens), sequence (P98170 whole entry, looked up): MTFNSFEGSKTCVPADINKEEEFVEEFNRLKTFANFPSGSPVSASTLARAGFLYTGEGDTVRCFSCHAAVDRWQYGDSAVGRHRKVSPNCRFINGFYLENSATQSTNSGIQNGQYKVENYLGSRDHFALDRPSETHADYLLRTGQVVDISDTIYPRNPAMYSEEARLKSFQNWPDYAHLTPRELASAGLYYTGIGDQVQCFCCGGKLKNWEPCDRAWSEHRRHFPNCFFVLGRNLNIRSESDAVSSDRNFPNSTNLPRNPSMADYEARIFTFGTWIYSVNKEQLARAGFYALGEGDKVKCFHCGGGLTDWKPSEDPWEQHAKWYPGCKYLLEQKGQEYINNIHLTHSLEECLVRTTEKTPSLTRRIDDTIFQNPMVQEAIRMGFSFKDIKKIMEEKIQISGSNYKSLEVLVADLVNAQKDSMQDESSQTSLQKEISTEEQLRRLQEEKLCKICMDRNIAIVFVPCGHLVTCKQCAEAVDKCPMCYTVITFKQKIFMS

COC(=O)[C@H](C)NC(=O)CCC1CC(OC(=O)NCCc2ccc(F)cc2)CC2(CCCC(COC(=O)NCc3ccccc3)O2)O1 (stereo not given in full)
z-score [1]: -0.101
z-score [2]: -0.0012
z-score [3]: 0.601
z-score [4]: 0.756
z-score [5]: -0.484
z-score [6]: 0.995
z-score [7]: 0.553 (inactive)
z-score [8]: 0.265
z-score [9]: -0.579
z-score [10]: 0.896 (inactive)
z-score [11]: 0.445
z-score [12]: 1.45 (inactive)
z-score [13]: 1.05 (inactive)
composite z-score [14]: 0.152 (inactive)
z-score [15]: 0.119 (inactive)
z-score [16]: 1.02 (inactive)
z-score [17]: 0.0734 (inactive)
z-score [18]: -0.445 (inactive)
z-score [19]: 1.07
composite z-score [20]: -0.0601

CO[C@@H]1C=CCC(=O)N[C@@H](C)C(=O)OC[C@@H](NS(=O)(=O)c2ccc(C)cc2)[C@H](C)C=CCC(=O)OC[C@H]1C
z-score [1]: -0.533
z-score [2]: 0.37
z-score [3]: 0.495
z-score [4]: -0.0903
z-score [5]: -0.431
z-score [6]: 0.0105
z-score [7]: 0.0826 (inactive)
z-score [8]: -0.782
z-score [9]: 0.301
z-score [10]: 0.179 (inactive)
z-score [11]: -0.0689
z-score [12]: -0.872 (inactive)
z-score [13]: -0.0213 (inactive)
composite z-score [14]: -0.165 (inactive)
z-score [15]: -0.212 (inactive)
z-score [16]: -0.876 (inactive)
z-score [17]: 0.0721 (inactive)
z-score [18]: -0.418 (inactive)
z-score [19]: 0.135
composite z-score [20]: 0.201

CCN1C(=O)[C@H]2[C@H]3[C@H](O)[C@H](O)CC(=NOCC=C(C)CCC=C(C)C)[C@@H]3CC[C@H]2C1=O
z-score [1]: -0.0234
z-score [2]: 0.28
z-score [3]: -0.196
z-score [4]: -0.701
z-score [5]: 0.203
z-score [6]: -0.731
z-score [7]: -1.56 (inactive)
z-score [8]: -0.321
z-score [9]: 0.355
z-score [10]: 0.298 (inactive)
z-score [11]: -0.623
z-score [12]: -6.59 (inactive)
z-score [13]: -0.719 (inactive)
composite z-score [14]: -1.16 (inactive)
z-score [15]: -0.446 (inactive)
z-score [16]: -0.29 (inactive)
z-score [17]: 0.42 (inactive)
z-score [18]: -0.731 (inactive)
z-score [19]: -0.517
composite z-score [20]: 0.155

CC(=O)OC[C@H]1O[C@H](C#CCC2CCCCC2)C=C[C@@H]1OC(C)=O
z-score [1]: 0.422
z-score [2]: -0.654
z-score [3]: 0.503
z-score [4]: -3.48
z-score [5]: -3.35
z-score [6]: -1.1
z-score [7]: -0.185 (inactive)
z-score [8]: -0.605
z-score [9]: -1.99
z-score [10]: -0.389 (inactive)
z-score [11]: 0.0616
z-score [12]: -3.69 (inactive)
z-score [13]: -2.52 (inactive)
composite z-score [14]: -0.529 (inactive)
z-score [15]: 0.781 (inactive)
z-score [16]: 0.143 (inactive)
z-score [17]: 1.07 (inactive)
z-score [18]: 0.591 (inactive)
z-score [19]: -1.24
composite z-score [20]: -0.0314

CCOC(=O)[C@H](Cc1ccccc1)NC(=O)CCC1CC(OC(=O)NCc2ccc3c(c2)OCO3)CC2(CCCC(COC(=O)NCCc3ccc(Cl)cc3)O2)O1 (stereo not given in full)
z-score [1]: 1.81
z-score [2]: 0.71
z-score [3]: 0.622
z-score [4]: -0.845
z-score [5]: -0.167
z-score [6]: 0.783
z-score [7]: 0.361 (inactive)
z-score [8]: -0.162
z-score [9]: -1.27
z-score [10]: -0.455 (inactive)
z-score [11]: -0.202
z-score [12]: -0.65 (inactive)
z-score [13]: 0.366 (inactive)
composite z-score [14]: -1.47 (inactive)
z-score [15]: 0.769 (inactive)
z-score [16]: -1.72 (inactive)
z-score [17]: -0.226 (inactive)
z-score [18]: -0.756 (inactive)
z-score [19]: -0.759
composite z-score [20]: -0.133

CON=C1c2cc(OC)ccc2O[C@H](c2cccc(OC)c2)[C@H]1O
z-score [1]: 0.744
z-score [2]: 0.448
z-score [3]: -0.743
z-score [4]: -0.416
z-score [5]: 0.53
z-score [6]: 0.181
z-score [7]: -0.672 (inactive)
z-score [8]: -0.0443
z-score [9]: 1.39
z-score [10]: -0.124 (inactive)
z-score [11]: 0.291
z-score [12]: -5.98 (inactive)
z-score [13]: 0.322 (inactive)
composite z-score [14]: -0.469 (inactive)
z-score [15]: -0.455 (inactive)
z-score [16]: -0.175 (inactive)
z-score [17]: 0.489 (inactive)
z-score [18]: 0.957 (inactive)
z-score [19]: 0.411
composite z-score [20]: 0.418

C[C@H]1CC[C@H]2C(=O)N[C@H](Cc3ccccc3)C(=O)N2[C@@H]1c1ccccc1
z-score [1]: -0.103
z-score [2]: 0.283
z-score [3]: 0.194
z-score [4]: -0.643
z-score [5]: 0.0185
z-score [6]: 0.399
z-score [7]: -0.556 (inactive)
z-score [8]: 0.471
z-score [9]: 1.28
z-score [10]: -0.232 (inactive)
z-score [11]: -0.69
z-score [12]: -0.512 (inactive)
z-score [13]: -0.322 (inactive)
composite z-score [14]: 0.868 (inactive)
z-score [15]: -0.327 (inactive)
z-score [16]: 0.0033 (inactive)
z-score [17]: 0.718 (inactive)
z-score [18]: 0.295 (inactive)
z-score [19]: -0.142
composite z-score [20]: -0.24

C[C@H]1CC[C@@H](C(=O)O)N[C@@H]1c1cccc(N2CCCC2=O)c1
z-score [1]: 0.594
z-score [2]: -0.115
z-score [3]: 0.652
z-score [4]: 0.149
z-score [5]: -1.12
z-score [6]: 1.66
z-score [7]: 0.574 (inactive)
z-score [8]: 0.468
z-score [9]: -0.436
z-score [10]: 0.0065 (inactive)
z-score [11]: 0.672
z-score [12]: -0.281 (inactive)
z-score [13]: -0.0691 (inactive)
composite z-score [14]: 0.552 (inactive)
z-score [15]: -0.163 (inactive)
z-score [16]: 0.765 (inactive)
z-score [17]: 0.968 (inactive)
z-score [18]: 0.215 (inactive)
z-score [19]: -0.652
composite z-score [20]: 0.0909

CCCC[C@H]1CN2[C@@H](CC[C@@H](C)[C@@H]2c2ccc(Br)cc2)C(=O)O1
z-score [1]: 0.214
z-score [2]: 0.544
z-score [3]: -0.189
z-score [4]: -0.256
z-score [5]: -0.238
z-score [6]: 0.13
z-score [7]: -0.206 (inactive)
z-score [8]: -0.221
z-score [9]: 0.94
z-score [10]: 0.8 (inactive)
z-score [11]: 0.314
z-score [12]: -2.36 (inactive)
z-score [13]: 1.05 (inactive)
composite z-score [14]: -0.355 (inactive)
z-score [15]: -0.515 (inactive)
z-score [16]: 0.0621 (inactive)
z-score [17]: -0.959 (inactive)
z-score [18]: -0.985 (inactive)
z-score [19]: 0.919
composite z-score [20]: 0.127

CCOC(=O)[C@H](Cc1ccccc1)NC(=O)CCC1CC(OC(=O)NCc2cccc3ccccc23)CC2(CCCC(COC(=O)NCC3CCCCC3)O2)O1 (stereo not given in full)
z-score [1]: 0.391
z-score [2]: 0.146
z-score [3]: -0.574
z-score [4]: -0.0497
z-score [5]: -0.68
z-score [6]: -0.00703
z-score [7]: -0.00973 (inactive)
z-score [8]: -0.198
z-score [9]: -0.296
z-score [10]: 0.684 (inactive)
z-score [11]: 1.21
z-score [12]: -0.424 (inactive)
z-score [13]: 1.43 (inactive)
composite z-score [14]: -0.105 (inactive)
z-score [15]: 0.143 (inactive)
z-score [16]: -0.104 (inactive)
z-score [17]: -0.475 (inactive)
z-score [18]: 0.481 (inactive)
z-score [19]: 0.0833
composite z-score [20]: 0.0424

O=C(NN=C1C[C@@H](O)[C@@H](O)[C@@H]2[C@@H]3C(=O)N(Cc4ccccc4)C(=O)[C@@H]3CC[C@H]12)OCc1ccccc1
z-score [1]: 0.614
z-score [2]: 0.52
z-score [3]: -0.604
z-score [4]: 0.881
z-score [5]: -0.256
z-score [6]: 0.846
z-score [7]: 0.415 (inactive)
z-score [8]: -0.415
z-score [9]: -0.427
z-score [10]: 0.288 (inactive)
z-score [11]: 0.604
z-score [12]: -0.921 (inactive)
z-score [13]: 1.14 (inactive)
composite z-score [14]: -0.993 (inactive)
z-score [15]: 0.471 (inactive)
z-score [16]: -0.948 (inactive)
z-score [17]: 0.59 (inactive)
z-score [18]: -0.783 (inactive)
z-score [19]: 0.9
composite z-score [20]: -0.21
